Test results taken from PubChem BioAssay AID1159580 (chemical genetic matrix, 2015).
Values joined by “and” are separate entries in the source; they are usually repeats but may differ in a detail not shown here. Equal entries are not always repeated. Hit rate of the full screen: of about 5,500 compounds, about 2,000 (36%) were called active. About 18% were inconclusive and are not listed. Cut-off read from the data, not from the text of the source: active = normalized growth mostly below about 0.91 (no sharp cut-off); inconclusive = no clear call, values can overlap the other calls; inactive = mostly above about 0.92. The list shows a part of the results.

Test: chemical genetic growth profiling, strain panel (AID 1159580);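 note: tested at 20 µM; growth read once vehicle control cultures reached saturation at 30 °C; 1 = growth at the plate median or of vehicle wells; lower values mean less growth of the strain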
Conditions: S. cerevisiae deletion strains, growth OD

Measured: normalized growth

CCN1CCN(C(=O)NC(C(=O)N[C@@H]2C(=O)N3[C@@H]2SC(C)(C)[C@@H]3C(=O)O)c2ccccc2)C(=O)C1=O (stereo partly specified)
inactive: locus YAL013W, strain DEP1, hits give low values 1.01 | locus YAL021C, strain ccr4, hits give low values 1 | locus YAL026C, strain drs2, hits give low values 0.999 | locus YAL030W, strain snc1, hits give low values 1.01 | locus YBL061C, strain skt5, hits give low values 0.999 | locus YBR009C, strain hhf1, hits give low values 1.02 | locus YBR021W, strain FUR4, hits give low values 1.01 | locus YBR023C, strain chs3, hits give low values 1.01 | locus YBR171W, strain sec66, hits give low values 1 | locus YBR229C, strain ROT2, hits give low values 1.01 | locus YBR231C, strain swc5, hits give low values 0.98 | locus YBR279W, strain paf1, hits give low values 1 | locus YCL011C, strain gbp2, hits give low values 1.02 | locus YCL016C, strain dcc1, hits give low values 1 | locus YCL029C, strain bik1, hits give low values 1.02 | locus YCL061C, strain MRC1, hits give low values 0.995 | locus YCL069W, strain vba3, hits give low values 0.99 | locus YCR088W, strain abp1, hits give low values 1 | locus YDL005C, strain med2, hits give low values 0.988 | locus YDL035C, strain GPR1, hits give low values 0.988 | locus YDL040C, strain nat1, hits give low values 0.989 | locus YDL074C, strain BRE1, hits give low values 0.993 | locus YDL101C, strain DUN1, hits give low values 1.02 | locus YDL134C, strain PPH21, hits give low values 1.01 | locus YDL185W, strain tfp1, hits give low values 1.02 | locus YDL192W, strain arf1, hits give low values 1.01 | locus YDR001C, strain nth1, hits give low values 0.991 | locus YDR069C, strain doa4, hits give low values 0.997 | locus YDR101C, strain arx1, hits give low values 1.01 | locus YDR137W, strain rgp1, hits give low values 0.975 | locus YDR150W, strain NUM1, hits give low values 1.02 | locus YDR159W, strain sac3, hits give low values 1 | locus YDR162C, strain NBP2, hits give low values 0.997 | locus YDR195W, strain ref2 0.959 | locus YDR297W, strain sur2, hits give low values 0.996 | locus YDR318W, strain mcm21, hits give low values 1.02 | locus YDR334W, strain swr1, hits give low values 1 | locus YDR335W, strain msn5, hits give low values 0.999 | locus YDR388W, hits give low values 1.01 | locus YDR392W, strain spt3, hits give low values 1.03 | locus YDR502C, strain sam2, hits give low values 1.01 | locus YEL003W, strain gim4, hits give low values 1.01 | locus YEL037C, strain rad23, hits give low values 0.997 | locus YEL061C, strain CIN8 (second series), hits give low values 1 | locus YEL061C, strain CIN8, hits give low values 1.01 | locus YER015W, strain faa2, hits give low values 0.992 | locus YER016W, strain bim1, hits give low values 1 | locus YER110C, hits give low values 1.02 | locus YER111C, strain swi4, hits give low values 1 | locus YER155C, strain BEM2 (second series), hits give low values 0.993 | locus YER155C, strain BEM2, hits give low values 0.991 | locus YER167W, strain BCK2, hits give low values 1.01 | locus YFR010W, strain ubp6, hits give low values 0.984 | locus YGL078C, strain dbp3, hits give low values 1.01 | locus YGL086W, strain mad1, hits give low values 1.02 | locus YGL167C, strain pmr1, hits give low values 1 | locus YGL173C, strain kem1, hits give low values 0.991 | locus YGL227W, strain vid30, hits give low values 0.989 | locus YGL240W, strain doc1, hits give low values 0.975 | locus YGL248W, strain PDE1, hits give low values 1.01 | locus YGL253W, strain hxk2, hits give low values 0.999 | locus YGR078C, strain PAC10, hits give low values 1.02 | locus YGR135W, strain pre9, hits give low values 1 | locus YGR229C, strain SMI1, hits give low values 1 | locus YGR252W, strain gcn5, hits give low values 1.01 | locus YHR013C, strain ard1, hits give low values 0.975 | locus YHR027C, strain rpn1, hits give low values 0.996 | locus YHR030C, strain SLT2, hits give low values 1.01 and 1 | locus YHR079C, strain IRE1 (second series), hits give low values 1.02 | locus YHR079C, strain IRE1, hits give low values 1.01 | locus YHR094C, strain hxt1, hits give low values 1.01 | locus YHR129C, strain ARP1, hits give low values 1 | locus YHR142W, strain chs7, hits give low values 0.998 | locus YHR200W, strain rpn10, hits give low values 1.01 | locus YIL066C, strain RNR3, hits give low values 1.01 | locus YIL073C, strain SPO22, hits give low values 1.05 | locus YIL125W, strain kgd1, hits give low values 1.01 | locus YIR030C, strain dcg1, hits give low values 1.01 | locus YJL092W, strain hpr5, hits give low values 1 | locus YJL095W, strain BCK1 (second series), hits give low values 1 | locus YJL095W, strain BCK1, hits give low values 1 and 0.999 | locus YJL115W, strain asf1, hits give low values 0.996 | locus YJL129C, strain trk1, hits give low values 0.993 | locus YJL134W, strain LCB3, hits give low values 1.01 | locus YJL154C, strain vps35, hits give low values 1 | locus YJL164C, strain tpk1, hits give low values 0.99 | locus YJL166W, strain qcr8, hits give low values 0.992 | locus YJL168C, strain set2, hits give low values 1.01 | locus YJL187C, strain SWE1 (second series), hits give low values 1.03 | locus YJR043C, strain POL32, hits give low values 0.994 | locus YJR066W, strain TOR1, hits give low values 0.953
